The target in the first experiment is TSEN34. As to the kind of experiment: pooled miR-30 sensor sort-seq; sequence = guide strand. Particulars: shRNA.
Take TACTGTAGCGCAGCTCGTGGGC: the sensor-assay potency score (higher = more potent) was -0.594.

As for TTCTGCTTCTTAGCAGCCTGGC, the sensor-assay potency score (higher = more potent) is -0.77.

Turning to TCTTTAGACTGGACACGCCAGT, the sensor-assay potency score (higher = more potent) is -1.04.

For the sequence TCTCTGTAGATACTGTAGCGCA, the sensor-assay potency score (higher = more potent) is -0.97.

ATCACTGGTCTCATCCTCTTTG: the sensor-assay potency score (higher = more potent) was -0.941.

TAGACTGGACACGCCAGTCCAG: the sensor-assay potency score (higher = more potent) is -1.11.

Regarding TCTGTAGATACTGTAGCGCAGC, the sensor-assay potency score (higher = more potent) was -0.735.

In turn, TCTAGTTTCTGCTTCTTAGCAG had a sensor-assay potency score (higher = more potent) of 0.419.

In the case of AATCTTCTCCAGGAGCTCCTGA, the sensor-assay potency score (higher = more potent) was -1.01.

Another experiment has as its target TSPAN3. The description is as above. Particulars: shRNA.
TTTCTTGTAGCTTCTTCACTAC: the sensor-assay potency score (higher = more potent) is -0.264.

Regarding TAAGCAGGATCTCTACTCCTTC, the sensor-assay potency score (higher = more potent) is -0.519.

On to TTCTGTGACAAAAACCAAGAGC, for which the sensor-assay potency score (higher = more potent) is -0.255.

The sequence AACCACTACAACAACTTCTGTG registered a sensor-assay potency score (higher = more potent) of 0.151.

With TTGCTGGCAGTCTCTCTGCAGC, the sensor-assay potency score (higher = more potent) was -1.25.

TACACTTTCTGAATGCTGCGAT registered a sensor-assay potency score (higher = more potent) of 1.02.

For TTTCTTTGAACCAATCTGTATT, the sensor-assay potency score (higher = more potent) is -1.05.

For TTATACACTTTCTGAATGCTGC, the sensor-assay potency score (higher = more potent) was -0.18.

Take AATTCCACAACAATGCAGCTGT: the sensor-assay potency score (higher = more potent) is 0.00279.

TTGCTCTGTAAACATATCCCAA: the sensor-assay potency score (higher = more potent) was -1.02.

Consider TAGGTCTTATACACTTTCTGAA, for which the sensor-assay potency score (higher = more potent) was -0.69.

The target in a further experiment is TSPAN8. The experiment is described as above. Particulars: shRNA.
AACAACAGAAGCATGCAGCGAC: the sensor-assay potency score (higher = more potent) is -0.179.

With TATGAAAAACAACAGAAGCATG, the sensor-assay potency score (higher = more potent) was -1.79.

Consider TAGGATACCTGTCGCCACCTGC, for which the sensor-assay potency score (higher = more potent) is -0.685.

As to TTGAGAGTCATTGCTTACTCGT, the sensor-assay potency score (higher = more potent) was -0.804.

For TTTGAAAACAGCTCCTAGGATA, the sensor-assay potency score (higher = more potent) is -0.99.

TTGTTTTCCATTATAGCTTTGG: the sensor-assay potency score (higher = more potent) was -0.474.

Consider TTGCTTGAGAGTCATTGCTTAC, for which the sensor-assay potency score (higher = more potent) was -1.33.

The sequence TTAGATTTGAAAACAGCTCCTA showed a sensor-assay potency score (higher = more potent) of 0.475.

For TATAGCACCGCAGCATCCCAGG, the sensor-assay potency score (higher = more potent) is -1.12.

In the case of TATGTCTAGAAGATATCTGTGG, the sensor-assay potency score (higher = more potent) is -0.374.

For the sequence TAGATTTGAAAACAGCTCCTAG, the sensor-assay potency score (higher = more potent) is -0.482.

The target in a further experiment is TSPY2. Described as above. Particulars: shRNA.
For the sequence TCTTGCAGAGATGAACACGATG, the sensor-assay potency score (higher = more potent) is -0.976.

TCCTGCACAGCCTCCATCCTGA: the sensor-assay potency score (higher = more potent) was -1.01.

On to ATGAACACGATGCTTCTCTTCT, for which the sensor-assay potency score (higher = more potent) was -0.856.

The target of another experiment is TSPYL2. The experiment is described as above. Particulars: shRNA.
On to TCATTGTCACTGTCGCTGCTGT, for which the sensor-assay potency score (higher = more potent) is -0.335.

In turn, TCAATGTCTGAGATCTCGCTGA gave a sensor-assay potency score (higher = more potent) of 0.0217.

For the sequence TCTCTGTCGTCATCATCGCTGC, the sensor-assay potency score (higher = more potent) was -0.7.

ATAGATGTCCTCATCTTGCTGG registered a sensor-assay potency score (higher = more potent) of 0.469.

Consider TTGTGGTCAGGATTCTCGCTGT, for which the sensor-assay potency score (higher = more potent) was -0.451.

In turn, TTGATCAAAATTGAAATTCTGG gave a sensor-assay potency score (higher = more potent) of 0.568.

The values above are taken from the OligoGym collection.
Further: reference of the scale not given here.
